Experimental data as given in PubChem BioAssay AID1159580 (chemical genetic matrix, 2015).
The whole screen tested about 5,500 compounds, of which about 2,000 (36%) were called active. Roughly 18% stayed inconclusive and do not appear here. No stated cut-off is given here; in the data, active means normalized growth mostly below about 0.91 (no sharp cut-off); inconclusive means no clear call, values can overlap the other calls; inactive means mostly above about 0.92. This is one part of the list.

Experiment: chemical genetic growth profiling, strain panel (AID 1159580);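 further: tested at 20 µM; growth read once vehicle control cultures reached saturation at 30 °C; 1 = growth at the plate median or of vehicle wells; lower values mean less growth of the strain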
Details: growth OD

Measured: normalized growth

CC1(C)O[C@H]2[C@H](O)C[C@](O)(C(N)=O)C[C@H]2O1
inactive: S. cerevisiae deletion strains, locus YJR075W, strain HOC1, hits give low values 1.03 | S. cerevisiae deletion strains, locus YKL009W, strain mrt4, hits give low values 1.04 | S. cerevisiae deletion strains, locus YKL068W, hits give low values 1.01 | S. cerevisiae deletion strains, locus YKL085W, strain MDH1 (second series), hits give low values 1.03 | S. cerevisiae deletion strains, locus YKL085W, strain MDH1, hits give low values 1.03 | S. cerevisiae deletion strains, locus YKL160W, strain elf1, hits give low values 1 | S. cerevisiae deletion strains, locus YKL190W, strain CNB1, hits give low values 1.02 | S. cerevisiae deletion strains, locus YKR001C, strain vps1, hits give low values 1.06 | S. cerevisiae deletion strains, locus YKR026C, strain gcn3, hits give low values 1.01 | S. cerevisiae deletion strains, locus YKR091W, strain srl3, hits give low values 1.02 | S. cerevisiae deletion strains, locus YLL001W, strain dnm1, hits give low values 0.999 | S. cerevisiae deletion strains, locus YLL026W, hits give low values 1.01 | S. cerevisiae deletion strains, locus YLL041C, strain sdh2, hits give low values 1.02 | S. cerevisiae deletion strains, locus YLR027C, strain aat2, hits give low values 1.03 | S. cerevisiae deletion strains, locus YLR039C, strain RIC1, hits give low values 1.25 | S. cerevisiae deletion strains, locus YLR058C, strain SHM2, hits give low values 1.04 | S. cerevisiae deletion strains, locus YLR102C, strain apc9, hits give low values 1.01 | S. cerevisiae deletion strains, locus YLR113W, strain HOG1, hits give low values 1.02 | S. cerevisiae deletion strains, locus YLR221C, strain rsa3, hits give low values 1.02 | S. cerevisiae deletion strains, locus YLR258W, strain gsy2, hits give low values 1.01 | S. cerevisiae deletion strains, locus YLR262C, strain YPT6 (second series), hits give low values 1.08 | S. cerevisiae deletion strains, locus YLR268W, strain sec22, hits give low values 1.05 | S. cerevisiae deletion strains, locus YLR320W, strain mms22, hits give low values 1.03 | S. cerevisiae deletion strains, locus YLR330W, strain CHS5, hits give low values 1.02 | S. cerevisiae deletion strains, locus YLR342W, strain FKS1 (second series), hits give low values 1.03 | S. cerevisiae deletion strains, locus YLR342W, strain FKS1, hits give low values 1.01 | S. cerevisiae deletion strains, locus YLR357W, strain rsc2, hits give low values 1.01 | S. cerevisiae deletion strains, locus YLR370C, strain arc18, hits give low values 1.02 | S. cerevisiae deletion strains, locus YLR371W, strain rom2, hits give low values 1.05 | S. cerevisiae deletion strains, locus YLR384C, strain iki3, hits give low values 1.02 | S. cerevisiae deletion strains, locus YLR418C, strain cdc73, hits give low values 1.09 | S. cerevisiae deletion strains, locus YML016C, strain PPZ1, hits give low values 1.03 | S. cerevisiae deletion strains, locus YML032C, strain rad52, hits give low values 1.03 | S. cerevisiae deletion strains, locus YML120C, strain ndi1, hits give low values 1.01 | S. cerevisiae deletion strains, locus YML124C, strain tub3, hits give low values 1.02 | S. cerevisiae deletion strains, locus YMR058W, strain fet3, hits give low values 1.02 | S. cerevisiae deletion strains, locus YMR078C, strain ctf18, hits give low values 1.03 | S. cerevisiae deletion strains, locus YMR125W, strain sto1, hits give low values 1 | S. cerevisiae deletion strains, locus YMR129W, hits give low values 1.01 | S. cerevisiae deletion strains, locus YMR205C, strain PFK2, hits give low values 1.02 | S. cerevisiae deletion strains, locus YMR223W, strain ubp8, hits give low values 1.05 | S. cerevisiae deletion strains, locus YMR231W, strain pep5, hits give low values 1.01 | S. cerevisiae deletion strains, locus YMR307W, strain GAS1, hits give low values 1.27 | S. cerevisiae deletion strains, locus YNL067W, strain RPL9B, hits give low values 1.01 | S. cerevisiae deletion strains, locus YNL071W, strain lat1, hits give low values 1.03 | S. cerevisiae deletion strains, locus YNL153C, strain GIM3, hits give low values 1.05 | S. cerevisiae deletion strains, locus YNL183C, strain NPR1, hits give low values 0.945 | S. cerevisiae deletion strains, locus YNL209W, strain ssb2, hits give low values 1.02 | S. cerevisiae deletion strains, locus YNL233W, strain BNI4, hits give low values 1.07 | S. cerevisiae deletion strains, locus YNL248C, strain rpa49, hits give low values 1.01 | S. cerevisiae deletion strains, locus YNL250W, strain rad50, hits give low values 1.06 | S. cerevisiae deletion strains, locus YNL271C, strain bni1, hits give low values 1.04 | S. cerevisiae deletion strains, locus YNL298W, strain CLA4, hits give low values 1.02 | S. cerevisiae deletion strains, locus YNL307C, strain MCK1, hits give low values 1.03 | S. cerevisiae deletion strains, locus YNL322C, strain KRE1 (second series), hits give low values 1.01 | S. cerevisiae deletion strains, locus YNL322C, strain KRE1, hits give low values 1.02 | S. cerevisiae deletion strains, locus YNR049C, strain mso1, hits give low values 1.02 | S. cerevisiae deletion strains, locus YNR052C, strain pop2, hits give low values 1.03 | S. cerevisiae deletion strains, locus YOL012C, strain htz1 0.602 | S. cerevisiae deletion strains, locus YOL147C, strain pex11, hits give low values 1.01 | S. cerevisiae deletion strains, locus YOR001W, strain rrp6, hits give low values 1.04 | S. cerevisiae deletion strains, locus YOR061W, strain CKA2, hits give low values 1.03 | S. cerevisiae deletion strains, locus YOR069W, strain VPS5, hits give low values 1.02 | S. cerevisiae deletion strains, locus YOR070C, strain gyp1, hits give low values 1.01 | S. cerevisiae deletion strains, locus YOR080W, strain dia2, hits give low values 1.01 | S. cerevisiae deletion strains, locus YOR083W, strain WHI5, hits give low values 1.02 | S. cerevisiae deletion strains, locus YOR106W, strain vam3, hits give low values 1.01 | S. cerevisiae deletion strains, locus YOR136W, strain idh2, hits give low values 1.04 | S. cerevisiae deletion strains, locus YOR144C, strain elg1, hits give low values 1.01 | S. cerevisiae deletion strains, locus YOR184W, strain ser1, hits give low values 1.06 | S. cerevisiae deletion strains, locus YOR231W, strain MKK1, hits give low values 0.989 | S. cerevisiae deletion strains, locus YOR265W, strain rbl2, hits give low values 1.01 | S. cerevisiae deletion strains, locus YOR270C, strain vph1, hits give low values 1.06 | S. cerevisiae deletion strains, locus YOR290C, strain snf2, hits give low values 1.03 | S. cerevisiae deletion strains, locus YOR316C, strain cot1, hits give low values 1.02 | S. cerevisiae deletion strains, locus YPL051W, strain arl3, hits give low values 0.997 | S. cerevisiae deletion strains, locus YPL055C, strain LGE1, hits give low values 1.09 | S. cerevisiae deletion strains, locus YPL078C, strain atp4, hits give low values 1.01 | S. cerevisiae deletion strains, locus YPL106C, strain sse1, hits give low values 0.996 | S. cerevisiae deletion strains, locus YPL240C, strain hsp82, hits give low values 1.01 | S. cerevisiae deletion strains, locus YPL241C, strain CIN2, hits give low values 1.02 | S. cerevisiae deletion strains, locus YPL256C, strain CLN2, hits give low values 0.995 | S. cerevisiae deletion strains, locus YPR119W, strain clb2, hits give low values 1.03 | S. cerevisiae deletion strains, locus YPR141C, strain kar3, hits give low values 1.03 | S. cerevisiae deletion strains, locus YPR163C, strain tif3, hits give low values 1.04 | S. cerevisiae deletion strains, locus YPR167C, strain met16, hits give low values 1.04 | S. cerevisiae deletion strains, strain wtn01, hits give low values 1.03 | S. cerevisiae strains, strain wild type, hits give low values 1.06
